# Measurements from PubChem BioAssay (NCI).
# About 83,000 compounds went through this panel and 20% of them were active in at least one assay; those are over-represented in the sample as a whole.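 48-hour exposure, single concentration, 96-well plates; percent growth endpoint where 0 means no net growth. Active: below 10.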 Values without a mark were called inactive. The source made the active and inactive calls.
# System: MDA-MB-468 breast
# Experiment: NCI-60 one-dose screen, 48 h (100 = growth as untreated, 0 = no growth, -100 = all killed)
# Details: 10 µM unless noted
row,Structure (SMILES),growth
1,O=c1nc(NO)[nH]c(=O)n1Cc1ccc(F)cc1,107%
2,CC[C@H]1CCC/C=C/[C@@H]2C[C@H](O)C[C@H]2[C@H](O)/C=C/C(=O)O1,-51.5% (active)
3,Cc1cc(N2CCCCC2)nc(NCc2cc(Nc3ccnc4cc(Cl)ccc34)ccc2F)n1,-60.3% (active)
4,COc1cc(C(=O)/C=C/c2cn(-c3ccccc3)nc2-c2cccc(Nc3ccnc4cc(Cl)ccc34)c2)cc(OC)c1OC,71.7%
5,O=S(=O)(NCCCNc1nccc(-n2cnc3ccccc32)n1)c1ccc(C(F)(F)F)cc1,76.2%
6,NC(=O)NN=C(C1CC1)C1CC1,119%
7,C=C1c2nc3ccccc3n2C=C(c2ccc(Cl)cc2)N1Cc1ccccc1,59.1%
8,Cc1cc(N2CCN(CCNc3ccnc4cc(Cl)ccc34)CC2)nc(N2CCOCC2)n1,24.3%
9,Nc1c(C(=O)Nc2cccc(Cl)c2Cl)sc2nc3c(cc12)C(=O)CCC3,71.8%
10,COc1ccc(/C=N/C2=C(C#N)C(c3ccccc3)c3c(ccc4ccccc34)O2)cc1 (stereo not given),-3.92% (active)
11,N[C@H]1CN(C(=O)c2cc3cc(Br)c(F)c(F)c3[nH]2)C[C@@H]1O,106%
12,CC(CNC(Cc1ccccc1)c1ccccc1)NC(Cc1ccccc1)c1ccccc1 (stereo not given),14.5%
13,COc1ccc(-c2cc(-c3cc(OC)ccc3OC)nc(SCC(C)=O)c2C#N)cc1,56.2%
14,Oc1cccc(Nc2nccc(-c3ccc4ccccc4c3)n2)c1,15.6%
15,O=C(O)C(O)C(O)C(=O)O.[NH-]C1CCCCC1[NH-].[Pt+2] (stereo not given),95.5%
16,CO[C@H]1C[C@@H]2CC[C@@H](C)[C@@](O)(O2)C(=O)C(=O)N2CCCC[C@H]2C(=O)O[C@H]([C@H](C)C[C@@H]2CC[C@@H](OP(C)(C)=O)[C@H](OC)C2)CC(=O)[C@H](C)/C=C(\C)[C@@H](O)[C@@H](OC)C(=O)[C@H](C)C[C@H](C)\C=C/C=C/C=C/1C,39.9%
17,CC(=O)[C@@H]1CC[C@]2(C(=O)O)CC[C@]3(C)[C@H](CC[C@@H]4[C@@]5(C)Cc6c([nH]c7ccccc67)C(C)(C)[C@@H]5CC[C@]43C)[C@@H]12,82%
18,COc1ccc(Nc2nn3c(C)cc(C)nc3c2C(=O)Nc2ccc(C)cc2)c(OC)c1,91.6%
19,COC(c1ccc2c(c1)OCO2)C(C)Br (stereo not given),93.4%
20,COc1cccc(NC(=O)NCCNc2nccc(-c3c(-c4ccc(F)cc4)nc4sccn34)n2)c1,94.3%
21,CCCCCCCCO/N=C\c1c2c(O)c3c(O)c(C)c4c(c3c1O)C(=O)C(C)(O/C=C\C(OC)C(C)C(OC(C)=O)C(C)C(O)C(C)C(O)C(C)/C=C\C=C(\C)C(=O)N2)O4 (stereo not given),3.49% (active)
22,O=C(N/N=C\c1cc(Cl)ccc1[N+](=O)[O-])c1ccco1,58.5%
23,CC/C(=C(/c1ccc(Cl)cc1)c1ccc(OCCN)cc1)c1ccccc1,88.8%
24,CC1=C(NCCN2CCCC2)C(=O)c2c(OCc3ccc(F)c(Cl)c3)cccc2C1=O,67.1%
25,COc1cc(C2CC(c3ccc(Nc4nc(NCCO)nc(NCCO)n4)cc3)=NN2c2cc(Cl)cc(Cl)c2)cc(OC)c1OC (stereo not given),-9.24% (active)
